The values below come from PubChem BioAssay AID588397 (National Center for Advancing Translational Sciences (NCATS), 2011).

Structures are written as SMILES. In all, about 1,300 compounds went through this assay and about 1,000 (77%) were called active. About 7% were inconclusive and are not listed. So high a share suggests a set chosen from earlier hits. The list shows a part of the results. A number with no mark means an inactive call. The call rests on the fitted dose curve; in most records, active means well fitted inhibition curve with a large enough effect; inconclusive means small, poorly fitted or top-dose-only effect; inactive means no such curve, though single readings can be large or run the other way.
On the % scale 0 is the no-effect control and ±100 the full control effect; potency means the concentration at half of the fitted maximal effect.

This test in a line: qHTS of small molecules that selectively kill Giardia lamblia: Hit Validation.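 Further: viability measured as ATP content by luminescence so killing lowers signal; trophozoites exposed to compounds for 48 h anaerobically at 37 °C; nearly all actives have a fitted effect of over 65% in size.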 The following applies: Giardia lamblia trophozoite viability, dose-response; series mostly up to 38.3 µM; activity change, negative = killing: at the top concentration. The method, boiled down: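 Media and compound were dispensed first, then trophozoites at 100 cells/well; plates sat 48 hrs at 37 deg C without oxygen before ATP luminescence reagent was added and read after 15-30 min at room temperature.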
For orientation: qHTS replaces the single test concentration by a dilution series.
Take `NC(=O)c1ccsc1NC(=O)c1ccc([N+](=O)[O-])o1`: the Potency was 1.3 µM (active).
Take `O=C(O)c1cccc(CN2C(=O)S/C(=C/c3ccccc3[N+](=O)[O-])C2=O)c1`: the “activity change, negative = killing” value is -35.3%.
On to `O=C(N/N=C\c1ccc([N+](=O)[O-])s1)C1COc2ccccc2O1` (configuration not stated), for which the Potency was 4.1 µM (active).
The same measure, in the same setting: the same measure for `CC(=O)c1c(C)n([O-])c2ccccc2[n+]1=O`: 0.65 µM (active); for `CN(C(=O)c1ccc(N2CCCCC2)c([N+](=O)[O-])c1)C1CCS(=O)(=O)C1` (configuration not stated): 4.1 µM (active); for `COc1ccccc1C1C([N+](=O)[O-])=CC([N+](=O)[O-])=CN1C` (configuration not stated): 2.59 µM (active).
Consider `CCN(CC)CCCC(C)Nc1cc(/C=C/c2ccccc2Cl)nc2cc(Cl)ccc12` (configuration not stated), for which the Potency is 3.26 µM (active).
In the case of `CC1CC(C)C(=O)C(C(CC2CC(=O)NC(=O)C2)OC(=O)CC(=O)c2ccccc2)C1` (configuration not stated), the Potency is 0.13 µM (active).
As to `CC(=O)c1cc(N2CCOCC2)ccc1[N+](=O)[O-]`, the Potency was 1.83 µM (active).
As to `COc1ccc(CNC(=O)COc2cccnc2[N+](=O)[O-])cc1OC`, the Potency was 11.6 µM (active).
Take `N/C(=N\OC(=O)c1ccc(Cl)cc1[N+](=O)[O-])c1ccccn1`: the Potency was 8.18 µM (active).
Turning to `COC(=O)c1sc(NC(=O)c2ccc(OC)cc2OC)nc1C`, the Potency is 0.365 µM (active).
`O=C1NC(=S)S/C1=C\C=C\c1ccc([N+](=O)[O-])o1`: the Potency is 0.326 µM (active).
With `COc1cc(C(=S)N2CCOCC2)ccc1OC(=O)/C=C/c1ccco1`, the “activity change, negative = killing” value is 7.28%.
Regarding `Cc1ccc(C(CC(=O)O)NC(=O)c2ccc(S(=O)(=O)N3CC(C)OC(C)C3)cc2)cc1` (configuration not stated), the “activity change, negative = killing” value was -5.13%.
With `C/C(=N/NC(=O)C(O)(c1ccccc1)c1ccccc1)c1ccc([N+](=O)[O-])o1`, the Potency was 0.365 µM (active).
With `CS(=O)(=O)N1CCN(c2ccccc2NC(=O)c2ccc([N+](=O)[O-])o2)CC1`, the Potency was 1.3 µM (active).
Consider `O=C(CCN1C(=O)c2ccccc2C1=O)Nc1ccccc1C(F)(F)F`, for which the “activity change, negative = killing” value is 21%.
For `CCOC(=O)c1c(NC(=O)CS(=O)(=O)c2cn(CC)c3ccccc23)sc2c1CCCCC2`, the “activity change, negative = killing” value was 1.17%.
Consider `Cc1nnc(SCc2ccc([N+](=O)[O-])cc2)[nH]c1=O`, for which the Potency is 2.31 µM (active).
Turning to `CC(=O)Oc1ccc2c(=O)c(Oc3ccccc3[N+](=O)[O-])coc2c1`, the Potency was 3.26 µM (active).
On to `COc1ccc(OCc2cc(C(=O)N(C)Cc3cc(C4CC4)n[nH]3)no2)c(Cl)c1`, for which the “activity change, negative = killing” value was -16.1%.
Consider `Cc1ncc([N+](=O)[O-])n1CCOC(=O)NC(NCc1cccnc1)C(Cl)(Cl)Cl` (configuration not stated), for which the Potency was 0.46 µM (active).
As to `COc1cc(-c2noc(C)c2C(=O)NCC[C@@H]2CCCN2C)cc(OC)c1OC`, the “activity change, negative = killing” value is 10.1%.
Take `Cc1cc2ccccn2c1C(=O)c1ccc([N+](=O)[O-])cc1[N+](=O)[O-]`: the Potency is 4.6 µM (active).
As for `CN(C)c1ccc(/C=C/c2ccc3cc(N)ccc3n2)cc1`, the Potency is 0.183 µM (active).
For `CCc1ccc(C(=O)/C=C/c2ccc([N+](=O)[O-])o2)cc1`, the Potency was 1.3 µM (active).
